Each structure is given as a SMILES string. Values joined by “and” are separate entries in the source; they are usually repeats but may differ in a detail not shown here. Identical values can stand only once. Inconclusive results are not listed. Some structures have more than one record in an assay (separate samples or runs), and their calls can disagree. Active and inactive are the calls of the source. Unless noted, calls come from the whole dose curve.

Our source for the Potency and outcome values is PubChem BioAssay (Tox21).

Assay [1] in a line: qHTS assay to identify small molecule antagonists of the sonic hedgehog signaling (Shh) pathway (AID 1259369). Note: nearly all actives have a fitted effect of over 45% in size. Note: potency is the fitted concentration of half-maximal effect. In outline: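 3T3Gli1-Luc, conditioned-medium-stimulated, 24hr cpd, 37C/5% CO2; Gli1-driven firefly Luc luminescence after 30min RT with luciferase reagent. Cells plated 4hr before cpd.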
Assay [2] deals with Estrogen receptor beta (Homo sapiens) (UniProt Q92731). Nature of the assay: qHTS assay to identify small molecule agonists of the estrogen receptor beta (ER-beta) signaling pathway (AID 1259377; active = well fitted activation curve with a large enough effect in the signal ratio in the repeat runs, not every such curve was filed as active; the % refers to the signal ratio). The method in brief:
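Beta-lactamase reporter readout: fluorescence of LiveBLAzer B/G FRET substrate after 2 h at room temperature, following 16 h compound treatment of ER-beta-UAS-bla HEK293T cells at 37C in 2% charcoal-stripped FBS medium.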
On the technique in general: In qHTS, concentration-response curves come from the screen itself.

Assay [3] shares this target. Nature of the assay: qHTS assay to identify small molecule antagonists of the estrogen receptor beta (ER-beta) signaling pathway (AID 1259378; active = well fitted inhibition curve with a large enough effect in the signal ratio in the repeat runs, not every such curve was filed as active; the % refers to the signal ratio). The method in brief:
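Antagonist mode: compounds added to beta-lactamase reporter HEK293T ER-beta-UAS cells stimulated with E2 (1nM final), 16 hr at 37C. LiveBLAzer B/G FRET substrate, 2 hours room temperature, fluorescence read-out.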

A short description of assay [4]: qHTS assay to identify small molecule agonists of the androgen receptor (AR) signaling pathway in the presence of an antagonist - cell viability counter screen (AID 1259379; active = well fitted curve in the direction sought with a large enough effect in the repeat runs; an effect the other way counts as inactive or inconclusive;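 note: MDA-kb2 human breast cancer cells carrying an MMTV luciferase reporter; series mostly up to about 92 µM; nearly all actives have a fitted effect of over 25% in size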). The method in brief: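 Cells: MDA-kb2 (MMTV-luc, AR and GR elements), 3,000/well, 5 hr settle. Added: nilutamide 3.0uM final, then compounds (15 conc.). Incubation: 16 hr, 37C, no CO2. Read-out: CellTiter-Fluor, 1 hr, fluorescence.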

The nature of assay [5]: qHTS assay to identify small molecule agonists of the estrogen receptor beta (ER-beta) signaling pathway - cell viability counter screen (AID 1259380; active = well fitted curve in the direction sought with a large enough effect in the repeat runs; an effect the other way counts as inactive or inconclusive; note: nearly all actives have a fitted effect of over 30% in size). The method in brief:
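HEK293T ER-beta-UAS-bla; 2% CS-FBS; 6 hr pre-plate, 16 hr cpd at 37C/5% CO2; LiveBLAzer read first, then CellTiter-Glo 30 min RT, luminescence.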

The nature of assay [6]: qHTS assay to identify small molecule antagonists of the estrogen receptor beta (ER-beta) signaling pathway - cell viability counter screen (AID 1259382; active = well fitted curve in the direction sought with a large enough effect in the repeat runs; an effect the other way counts as inactive or inconclusive;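 note: HEK293T cells carrying ER-beta-UAS-bla reporter stimulated with estradiol; series mostly up to about 92 µM; nearly all actives have a fitted effect of over 55% in size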). The method in brief: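 Cells: ER-beta-UAS-bla HEK293T, 2,000/well, 2% CS-FBS, 6 hr settle. Cpd + E2 (1nM final), 16 hr, 37C/5% CO2. Bla FRET substrate 2 hr RT, then CellTiter-Glo 30 min RT, luminescence.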
Assay [7] has as its target Estrogen receptor (Homo sapiens) (UniProt P03372). Nature of the assay: qHTS assay to identify small molecule agonists of the estrogen receptor alpha (ER-alpha) signaling pathway in the presence of an antagonist (AID 1259383). Note: top concentration of the series differs between compounds; nearly all actives have a fitted effect of over 15% in size. The method in brief: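 VM7Luc4E2, endog. ER-alpha + 4×ERE-luc; charcoal-stripped FBS, phenol red-free, 5 d; 24hr plating; +10.0nM ICI-182,780 (final); cpds 15 conc, 22hr, 37C/5% CO2; ONE-Glo luminescence.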

Assay [8] in a line: qHTS assay to identify small molecule agonists or antagonists of the thyroid stimulating hormone receptor (TSHR) signaling pathway - wild type cell line counter screen (AID 1259384). In outline: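 Counter screen in untransfected Hek293: compounds (15-point titration, triplicate) plus phosphodiesterase inhibitor Ro20-1724 added after 18 h plating; 30 min RT. Intracellular cAMP via competitive d2/cryptate immunoassay, 1 h incubation.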

In assay [9] the target is Thyrotropin receptor (Homo sapiens) (UniProt P16473). Nature of the assay: qHTS assay to identify small molecule antagonists of the thyroid stimulating hormone receptor (TSHR) signaling pathway (AID 1259385). Note: nearly all actives have a fitted effect of over 20% in size. In outline: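 Antagonist mode: compound-treated TSHR-expressing HEK293 cells were stimulated with 1.5 ng/mL TSH (final) in presence of Ro20-1724 for 30 min at RT. HTRF cAMP detection after 1 h; each compound tested at 15 concentrations, triplicate.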
Thyrotropin receptor (Homo sapiens), sequence (P16473 whole entry, looked up): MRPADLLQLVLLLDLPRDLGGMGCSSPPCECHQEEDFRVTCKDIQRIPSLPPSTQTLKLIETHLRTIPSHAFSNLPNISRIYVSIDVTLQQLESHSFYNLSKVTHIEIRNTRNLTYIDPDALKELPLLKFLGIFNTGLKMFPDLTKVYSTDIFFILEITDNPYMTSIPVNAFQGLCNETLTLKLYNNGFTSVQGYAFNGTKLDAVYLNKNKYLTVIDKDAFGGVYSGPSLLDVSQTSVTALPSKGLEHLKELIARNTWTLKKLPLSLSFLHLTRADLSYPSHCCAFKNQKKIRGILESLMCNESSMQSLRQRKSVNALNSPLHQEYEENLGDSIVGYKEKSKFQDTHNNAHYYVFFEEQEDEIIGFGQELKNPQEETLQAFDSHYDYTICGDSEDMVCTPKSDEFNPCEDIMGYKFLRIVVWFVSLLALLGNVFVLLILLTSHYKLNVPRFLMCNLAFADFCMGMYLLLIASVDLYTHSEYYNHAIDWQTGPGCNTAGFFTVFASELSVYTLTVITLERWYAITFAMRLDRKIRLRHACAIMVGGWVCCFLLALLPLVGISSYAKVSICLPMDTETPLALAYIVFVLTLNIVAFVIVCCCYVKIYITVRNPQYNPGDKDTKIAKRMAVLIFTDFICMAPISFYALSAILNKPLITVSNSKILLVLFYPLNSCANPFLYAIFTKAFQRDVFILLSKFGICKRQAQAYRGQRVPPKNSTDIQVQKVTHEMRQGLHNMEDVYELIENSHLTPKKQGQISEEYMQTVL

The target in assay [10] is Progesterone receptor (Homo sapiens) (UniProt P06401). Nature of the assay: qHTS assay to identify small molecule agonists of the progesterone receptor (PR) signaling pathway (AID 1346784). Note: nearly all actives have a fitted effect of over 30% in size. The method in brief: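 HEK 293T PR-UAS-bla reporter cells, 2% charcoal-stripped FBS; 6 hr settle at 37C/5% CO2, compound (DMSO) 16 hr, LiveBLAzer B/G FRET substrate 2 hr RT, fluorescence intensity read.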
Progesterone receptor (Homo sapiens), sequence (P06401 whole entry, looked up): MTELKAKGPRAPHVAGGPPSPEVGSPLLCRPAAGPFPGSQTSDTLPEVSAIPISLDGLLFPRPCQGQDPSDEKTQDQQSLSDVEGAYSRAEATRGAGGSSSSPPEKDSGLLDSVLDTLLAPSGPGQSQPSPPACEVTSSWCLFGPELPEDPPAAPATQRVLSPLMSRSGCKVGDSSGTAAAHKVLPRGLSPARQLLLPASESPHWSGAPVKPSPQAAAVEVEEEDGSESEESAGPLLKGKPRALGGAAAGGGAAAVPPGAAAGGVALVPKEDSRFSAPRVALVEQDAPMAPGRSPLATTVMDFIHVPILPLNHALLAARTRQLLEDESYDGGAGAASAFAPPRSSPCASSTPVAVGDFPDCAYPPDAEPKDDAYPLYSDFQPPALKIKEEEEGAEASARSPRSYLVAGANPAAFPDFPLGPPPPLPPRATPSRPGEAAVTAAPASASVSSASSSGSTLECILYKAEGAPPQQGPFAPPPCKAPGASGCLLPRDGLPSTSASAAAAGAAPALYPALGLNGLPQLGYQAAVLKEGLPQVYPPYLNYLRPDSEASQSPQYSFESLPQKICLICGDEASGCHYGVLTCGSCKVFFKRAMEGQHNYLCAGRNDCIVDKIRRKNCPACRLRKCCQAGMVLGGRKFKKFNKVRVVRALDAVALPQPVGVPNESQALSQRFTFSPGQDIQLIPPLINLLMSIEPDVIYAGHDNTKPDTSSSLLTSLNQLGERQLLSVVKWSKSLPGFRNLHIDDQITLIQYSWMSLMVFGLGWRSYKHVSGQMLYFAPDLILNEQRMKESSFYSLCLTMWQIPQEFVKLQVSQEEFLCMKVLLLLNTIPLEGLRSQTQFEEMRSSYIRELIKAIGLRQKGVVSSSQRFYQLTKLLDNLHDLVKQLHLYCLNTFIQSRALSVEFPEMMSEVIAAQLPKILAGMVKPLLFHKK

Assay [11] shares this target. Nature of the assay: qHTS assay to identify small molecule antagonists of the progesterone receptor (PR) signaling pathway (AID 1346795; active = well fitted inhibition curve with a large enough effect in the signal ratio in the repeat runs, not every such curve was filed as active; the % refers to the signal ratio; note: potency is the fitted concentration of half-maximal effect). The method in brief:
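Beta-lactamase reporter, HEK293T PR-UAS-bla line; 2% charcoal-stripped FBS; 6 hr pre-incubation, 37C/5% CO2. Compound + R5020 1 nM final, 16 hr. LiveBLAzer B/G FRET substrate, 2 hr RT; fluorescence intensity read.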

A short description of assay [12]: qHTS assay to identify small molecule antagonists of the progesterone receptor (PR) signaling pathway - cell viability counter screen (AID 1346798; active = well fitted curve in the direction sought with a large enough effect in the repeat runs; an effect the other way counts as inactive or inconclusive; note: series mostly up to about 92 µM; nearly all actives have a fitted effect of over 50% in size). In outline:
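Luminescence readout (CellTiter-Glo, 30 min, RT) of viability in PR-UAS-bla HEK293T cells exposed to compound and R5020 agonist for 16 hr at 37C, 5% CO2; run in the same wells as the beta-lactamase reporter read.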

The nature of assay [13]: qHTS assay to identify small molecule antagonists of the TGF-beta/Smad signaling pathway - cell viability counter screen (AID 1346824; active = well fitted curve in the direction sought with a large enough effect in the repeat runs; an effect the other way counts as inactive or inconclusive; note: nearly all actives have a fitted effect of over 50% in size). In outline:
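Cytotoxicity counter-screen run in the same wells as the beta-lactamase Smad reporter read: CellTiter-Glo luminescence after 30 min at room temperature. HEK 293T SBE-bla cells had 5 hr compound exposure at 37 C with TGF-beta1 (0.25 ng/mL stock).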

Assay [14] is described as follows: qHTS assay to identify small molecule agonists of the TGF-beta/Smad signaling pathway - cell viability counter screen (AID 1346829; active = well fitted curve in the direction sought with a large enough effect in the repeat runs; an effect the other way counts as inactive or inconclusive; note: top concentration of the series differs between compounds; nearly all actives have a fitted effect of over 45% in size). In outline: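 After overnight seating at 37 C and 5% CO2, reporter cells got compounds for 5 hr and FRET substrate for 2 hr; cell viability then came from CellTiter-Glo luminescence.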
Assay [15] can be described thus: qHTS assay to identify small molecule agonists of the TGF-beta/Smad signaling pathway (AID 1346859; active = well fitted activation curve with a large enough effect in the signal ratio in the repeat runs, not every such curve was filed as active; the % refers to the signal ratio; note: series mostly up to about 77 µM). The method in brief:
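Read-out: fluorescence at 460 and 530 nm (405 nm excitation) after a 2 hr room-temperature incubation with beta-lactamase FRET substrate. SBE-bla HEK 293T cells had been treated with test compounds for 5 hr at 37 C.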

In assay [16] the target is Thyrotropin-releasing hormone receptor (Homo sapiens) (UniProt P34981). Nature of the assay: qHTS assay to identify small molecule antagonists of the thyrotropin-releasing hormone receptor (TRHR) signaling pathway (AID 1346877; active = well fitted inhibition curve with a large enough effect in the repeat runs, not every such curve was filed as active; note: series mostly up to about 51 µM). The method in brief:
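Intracellular calcium fluorescence, read kinetically every second over 3 min, reports TRH-evoked signalling in HEK293 cells carrying TRHR. Test compounds were added 5 min ahead of a 1 nM TRH challenge.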

Assay [17] has the same target. Nature of the assay: qHTS assay to identify small molecule agonists of the thyrotropin-releasing hormone receptor (TRHR) signaling pathway (AID 1346891).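 Note: HEK293 cells expressing TRHR with calcium dye readout; series mostly up to about 58 µM.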 In outline:
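HEK293/TRHR cells, 1500 per well, 18 h 37 °C; Ca dye 2 h 37 °C; pin-tool compound addition (agonist mode); kinetic fluorescence 3 min, 1 s reads; 15 concentrations, triplicate.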

The nature of assay [18]: qHTS assay to identify small molecule agonists of the estrogen receptor alpha (ER-alpha) signaling pathway in the presence of an antagonist - cell viability counter screen (AID 1259386; active = well fitted curve in the direction sought with a large enough effect in the repeat runs; an effect the other way counts as inactive or inconclusive;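 note: series mostly up to about 92 µM; cells exposed to compounds for 22 h at 37 °C before the viability read; nearly all actives have a fitted effect of over 30% in size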). The method in brief: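 VM7Luc4E2, stripped-serum pre-culture 5 d; 24hr plating; +ICI-182,780 10.0nM final; cpds 15 conc, 22hr, 37C/5% CO2; CellTiter-Fluor added at 21hr, fluorescence 1hr later.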

The nature of assay [19]: qHTS assay to identify small molecule agonists of the progesterone receptor (PR) signaling pathway - cell viability counter screen (AID 1346799). Note: nearly all actives have a fitted effect of over 45% in size. In outline: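 HEK293T PR-UAS-bla, 3,000 cells/well, 2% charcoal-stripped FBS; 6 h settle, compound 16 h at 37C/5% CO2; LiveBLAzer 2 h RT, then CellTiter-Glo 30 min RT, luminescence read.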
Assay [20] has as its target Androgen receptor (Homo sapiens) (UniProt P10275). Nature of the assay: qHTS assay to identify small molecule agonists of the androgen receptor (AR) signaling pathway in the presence of an antagonist (AID 1259381). Note: nearly all actives have a fitted effect of over 15% in size. In outline: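 MDA-kb2 cells, 3,000/well, rested 5hr at 37C/0% CO2 → nilutamide 3.0uM final or buffer → compounds, 15 conc. → 16hr at 37C → ONE-Glo, 30min RT → luminescence.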

Estrogen receptor beta (Homo sapiens), sequence (Q92731 whole entry, looked up): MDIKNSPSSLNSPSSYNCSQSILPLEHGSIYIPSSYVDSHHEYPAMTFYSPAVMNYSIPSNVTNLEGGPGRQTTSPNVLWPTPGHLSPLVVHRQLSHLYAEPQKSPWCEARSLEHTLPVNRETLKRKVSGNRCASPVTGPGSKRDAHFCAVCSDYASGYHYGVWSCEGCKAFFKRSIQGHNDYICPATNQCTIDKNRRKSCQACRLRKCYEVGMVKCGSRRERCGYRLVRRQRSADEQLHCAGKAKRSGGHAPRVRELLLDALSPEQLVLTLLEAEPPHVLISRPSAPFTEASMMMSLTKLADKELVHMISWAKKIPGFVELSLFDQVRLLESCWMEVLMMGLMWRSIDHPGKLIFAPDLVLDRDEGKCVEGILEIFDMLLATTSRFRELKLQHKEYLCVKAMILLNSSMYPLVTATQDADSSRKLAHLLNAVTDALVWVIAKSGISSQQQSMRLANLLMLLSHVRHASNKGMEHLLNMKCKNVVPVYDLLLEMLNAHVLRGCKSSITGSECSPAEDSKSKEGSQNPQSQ
Androgen receptor (Homo sapiens), sequence (P10275 whole entry, looked up): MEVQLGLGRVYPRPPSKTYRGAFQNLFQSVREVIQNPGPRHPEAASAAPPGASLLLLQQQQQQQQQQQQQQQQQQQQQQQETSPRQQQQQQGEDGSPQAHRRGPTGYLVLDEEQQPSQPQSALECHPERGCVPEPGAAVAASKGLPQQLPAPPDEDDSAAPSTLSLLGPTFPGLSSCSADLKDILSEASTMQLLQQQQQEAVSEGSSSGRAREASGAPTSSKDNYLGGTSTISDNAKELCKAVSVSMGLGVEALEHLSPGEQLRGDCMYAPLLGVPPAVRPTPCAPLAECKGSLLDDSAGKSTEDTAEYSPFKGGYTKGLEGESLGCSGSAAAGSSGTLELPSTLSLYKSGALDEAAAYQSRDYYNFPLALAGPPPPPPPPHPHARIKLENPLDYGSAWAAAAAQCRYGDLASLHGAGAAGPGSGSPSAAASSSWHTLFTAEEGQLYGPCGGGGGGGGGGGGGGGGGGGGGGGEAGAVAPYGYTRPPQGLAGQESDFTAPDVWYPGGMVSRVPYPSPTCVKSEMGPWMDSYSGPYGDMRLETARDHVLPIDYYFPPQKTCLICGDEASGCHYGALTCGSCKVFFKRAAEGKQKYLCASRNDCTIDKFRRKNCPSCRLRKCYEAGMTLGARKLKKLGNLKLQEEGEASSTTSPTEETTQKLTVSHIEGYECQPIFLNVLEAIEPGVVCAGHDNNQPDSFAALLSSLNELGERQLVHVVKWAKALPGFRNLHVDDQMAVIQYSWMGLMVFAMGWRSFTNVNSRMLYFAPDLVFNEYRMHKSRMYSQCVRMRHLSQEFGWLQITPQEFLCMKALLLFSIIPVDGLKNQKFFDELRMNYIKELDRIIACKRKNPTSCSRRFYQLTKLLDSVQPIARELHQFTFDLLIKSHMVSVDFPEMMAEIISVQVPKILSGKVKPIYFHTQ
Estrogen receptor (Homo sapiens), sequence (P03372 whole entry, looked up): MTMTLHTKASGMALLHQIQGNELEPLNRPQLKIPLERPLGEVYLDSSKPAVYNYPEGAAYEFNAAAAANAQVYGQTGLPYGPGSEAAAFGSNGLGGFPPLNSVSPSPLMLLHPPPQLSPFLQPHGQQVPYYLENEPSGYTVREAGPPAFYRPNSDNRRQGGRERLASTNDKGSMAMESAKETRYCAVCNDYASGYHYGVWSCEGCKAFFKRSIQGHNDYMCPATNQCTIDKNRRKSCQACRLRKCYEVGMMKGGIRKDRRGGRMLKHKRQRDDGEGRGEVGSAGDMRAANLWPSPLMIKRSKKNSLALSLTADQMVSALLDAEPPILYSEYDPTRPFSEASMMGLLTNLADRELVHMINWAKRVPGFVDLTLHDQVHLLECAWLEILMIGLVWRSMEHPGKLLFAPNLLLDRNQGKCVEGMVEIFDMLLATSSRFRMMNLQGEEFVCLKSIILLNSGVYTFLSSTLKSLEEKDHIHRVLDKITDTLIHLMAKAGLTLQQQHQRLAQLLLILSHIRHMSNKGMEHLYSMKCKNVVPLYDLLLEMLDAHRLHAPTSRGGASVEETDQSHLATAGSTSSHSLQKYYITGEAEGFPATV
Thyrotropin-releasing hormone receptor (Homo sapiens), sequence (P34981 whole entry, looked up): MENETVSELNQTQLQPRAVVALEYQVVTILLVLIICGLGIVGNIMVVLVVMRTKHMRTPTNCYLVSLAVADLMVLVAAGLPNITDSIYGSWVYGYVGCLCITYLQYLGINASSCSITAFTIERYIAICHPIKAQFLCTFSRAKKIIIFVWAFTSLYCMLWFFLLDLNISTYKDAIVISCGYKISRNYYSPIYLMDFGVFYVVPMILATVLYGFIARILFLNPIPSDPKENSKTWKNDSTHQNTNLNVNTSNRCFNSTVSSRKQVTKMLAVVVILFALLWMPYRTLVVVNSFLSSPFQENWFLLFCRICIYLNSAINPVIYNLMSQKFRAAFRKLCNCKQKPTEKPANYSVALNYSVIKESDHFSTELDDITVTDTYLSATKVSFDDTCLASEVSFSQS

`OC[C@H]1O[C@@H]2O[C@H]3[C@H](O)[C@@H](O)[C@@H](O[C@H]4[C@H](O)[C@@H](O)[C@@H](O[C@H]5[C@H](O)[C@@H](O)[C@@H](O[C@H]6[C@H](O)[C@@H](O)[C@@H](O[C@H]7[C@H](O)[C@@H](O)[C@@H](O[C@H]1[C@H](O)[C@H]2O)O[C@@H]7CO)O[C@@H]6CO)O[C@@H]5CO)O[C@@H]4CO)O[C@@H]3CO`: the Potency result is “inactive and 9.13 µM (active)” in [1]; “inactive and 22.9 µM (active)” in assay [11]. Moreover, the Potency entry in [2], in assay [3], in assay [4], in [5], in assay [6] and in [7] was “inactive” throughout. The Potency result in assay [8], in assay [9], in assay [10], in assay [12], in [13] and in [14] was “inactive” in each case. Moreover, the Potency entry in [16] and in assay [17] was “inactive” each time. In [15], the outcome was inactive.
As for `CCCCCCCC/C=C\CCCCCCCC(=O)O`, the Potency entry in assay [1], in assay [2], in assay [3], in assay [4], in assay [5] and in assay [6] was “inactive” each time. Also, the Potency result in [7], in assay [8], in [9], in assay [18], in assay [12] and in assay [19] was “inactive” throughout. Besides, the Potency entry in [13], in assay [14], in [16] and in assay [17] was “inactive” each time. Moreover, in assay [15], the outcome was inactive.
Take `Brc1nc2ccccc2s1`: the Potency entry in [1], in assay [2], in assay [3], in assay [4], in [5] and in assay [6] was “inactive” in each case. Besides, the Potency entry in assay [7], in assay [8], in [9], in [18], in assay [10] and in assay [11] was “inactive” each time. The Potency result in assay [12], in [19], in assay [13], in assay [14], in assay [16] and in assay [17] was “inactive” throughout. In addition, in assay [15], the result was inactive.
Consider `CCCCCCCCCCCCO`, for which, in assay [1], the Potency entry was “inactive and 60.4 µM (active)”. Moreover, the Potency entry in assay [2], in [3], in assay [4], in assay [5], in assay [6] and in assay [7] was “inactive” throughout. Also, the Potency result in [8], in [9], in [18], in assay [10], in [11] and in assay [12] was “inactive” in each case. Also, the Potency entry in assay [19], in assay [13], in [14], in assay [16] and in assay [17] was “inactive” each time. In addition, the call in [15] was inactive.
On to `CCc1cccc2c3c([nH]c12)C(CC)(CC(=O)O)OCC3` (stereo not given), for which the Potency result in assay [1], in [2], in [3], in [4], in assay [5] and in assay [20] was “inactive” each time. Moreover, the Potency result in assay [6], in assay [7], in [8], in assay [9], in [18] and in assay [10] was “inactive” in each case. Besides, the Potency entry in [11], in assay [12], in assay [19], in assay [13] and in assay [14] was “inactive” throughout. Besides, the compound was classed as inactive in assay [15].
Regarding `CCC/C=C/C=O`, the Potency result in assay [1], in assay [2], in [3], in [4], in [5] and in assay [6] was “inactive” in each case. Moreover, the Potency entry in [7], in assay [8], in [9], in [10], in [11] and in assay [19] was “inactive” each time. The Potency result in [13], in assay [14], in [16] and in assay [17] was “inactive” each time. For the same compound, the result in assay [15] was inactive.
`c1ccc2c(c1)ccc1ncccc12`: the Potency result in assay [1], in assay [2], in assay [3], in [4], in assay [5] and in [20] was “inactive” each time. For the same compound, the Potency entry in assay [6], in assay [7], in assay [8], in assay [9], in [10] and in assay [12] was “inactive” throughout. In addition, the Potency entry in [19], in assay [13], in assay [14], in [16] and in [17] was “inactive” throughout. The result in assay [15] was inactive.
